From PubChem BioAssay AID1159580 (chemical genetic matrix, 2015)
The whole screen tested about 5,500 compounds, of which about 2,000 (36%) were called active. About 18% were inconclusive and are not listed. No stated cut-off is given here; in the data, active means normalized growth mostly below about 0.91 (no sharp cut-off); inconclusive means no clear call, values can overlap the other calls; inactive means mostly above about 0.92. This is one part of the list.

Experiment: chemical genetic growth profiling, strain panel (AID 1159580);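 further: tested at 20 µM; growth read once vehicle control cultures reached saturation at 30 °C; 1 = growth at the plate median or of vehicle wells; lower values mean less growth of the strain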
Details: growth OD
[1] = S. cerevisiae deletion strains, locus YDL101C, strain DUN1, active compounds read low
[2] = S. cerevisiae deletion strains, locus YHR030C, strain SLT2, active compounds read low
[3] = S. cerevisiae deletion strains, locus YHR079C, strain IRE1, active compounds read low
[4] = S. cerevisiae deletion strains, locus YJL095W, strain BCK1, active compounds read low
[5] = S. cerevisiae deletion strains, locus YJR066W, strain TOR1, active compounds read low
[6] = S. cerevisiae deletion strains, locus YLR113W, strain HOG1, active compounds read low
[7] = S. cerevisiae deletion strains, locus YNL183C, strain NPR1, active compounds read low
[8] = S. cerevisiae deletion strains, locus YOR231W, strain MKK1, active compounds read low
[9] = S. cerevisiae deletion strains, locus YPL256C, strain CLN2, active compounds read low
[10] = S. cerevisiae deletion strains, locus YDR150W, strain NUM1, active compounds read low
[11] = S. cerevisiae deletion strains, locus YMR307W, strain GAS1, active compounds read low
[12] = S. cerevisiae deletion strains, locus YNL153C, strain GIM3, active compounds read low
[13] = S. cerevisiae deletion strains, locus YNL322C, strain KRE1, active compounds read low
[14] = S. cerevisiae deletion strains, locus YPL241C, strain CIN2, active compounds read low

Measured: normalized growth

O=C1C(Cl)=C(Oc2cc(Cl)c(Cl)cc2Cl)C(=O)c2ccccc21
active: S. cerevisiae deletion strains, locus YAR019C, strain CDC15, active compounds read low 0.215 | S. cerevisiae deletion strains, locus YBR136W, strain MEC1, active compounds read low 0.516 | [1] 0.524 | S. cerevisiae deletion strains, locus YDL132W, strain cdc53, active compounds read low 0.41 | S. cerevisiae deletion strains, locus YDL214C, strain PRR2, active compounds read low 0.114 | S. cerevisiae deletion strains, locus YDR052C, strain DBF4, active compounds read low 0.546 | S. cerevisiae deletion strains, locus YDR054C, strain cdc34, active compounds read low 0.133 | S. cerevisiae deletion strains, locus YDR477W, strain SNF1, active compounds read low 0.125 | S. cerevisiae deletion strains, locus YER123W, strain YCK3, active compounds read low 0.122 | S. cerevisiae deletion strains, locus YER133W, strain GLC7, active compounds read low 0.126 | S. cerevisiae deletion strains, locus YFL029C, strain CAK1, active compounds read low 0.236 | S. cerevisiae deletion strains, locus YFR019W, strain FAB1, active compounds read low 0.104 | S. cerevisiae deletion strains, locus YFR028C, strain CDC14, active compounds read low 0.149 | S. cerevisiae deletion strains, locus YGR040W, strain KSS1, active compounds read low 0.14 | S. cerevisiae deletion strains, locus YGR052W, strain FMP48, active compounds read low 0.126 | S. cerevisiae deletion strains, locus YGR092W, strain DBF2, active compounds read low 0.352 | [2] 0.122 | [3] 0.333 | S. cerevisiae deletion strains, locus YHR082C, strain KSP1, active compounds read low 0.148 | S. cerevisiae deletion strains, locus YHR205W, strain SCH9, active compounds read low 0.125 | [4] 0.114 | S. cerevisiae deletion strains, locus YJL128C, strain PBS2, active compounds read low 0.11 | S. cerevisiae deletion strains, locus YJL157C, strain FAR1, active compounds read low 0.303 | S. cerevisiae deletion strains, locus YJR066W, strain TOR1 (second series), active compounds read low 0.119 | [5] 0.12 | S. cerevisiae deletion strains, locus YKL048C, strain ELM1, active compounds read low 0.658 | S. cerevisiae deletion strains, locus YKL067W, strain YNK1, active compounds read low 0.32 | S. cerevisiae deletion strains, locus YKL101W, strain HSL1, active compounds read low 0.38 | S. cerevisiae deletion strains, locus YKL193C, strain SDS22, active compounds read low 0.174 | S. cerevisiae deletion strains, locus YKL203C, strain TOR2, active compounds read low 0.13 | [6] 0.171 | S. cerevisiae deletion strains, locus YLR133W, strain CKI1, active compounds read low 0.294 | S. cerevisiae deletion strains, locus YLR403W, strain SFP1, active compounds read low 0.197 | S. cerevisiae deletion strains, locus YML070W, strain DAK1, active compounds read low 0.105 | S. cerevisiae deletion strains, locus YMR001C, strain CDC5, active compounds read low 0.11 | S. cerevisiae deletion strains, locus YMR205C, strain PFK2 (second series), active compounds read low 0.538 | S. cerevisiae deletion strains, locus YMR277W, strain FCP1, active compounds read low 0.117 | S. cerevisiae deletion strains, locus YNL020C, strain ARK1, active compounds read low 0.555 | [7] 0.128 | S. cerevisiae deletion strains, locus YNL207W, strain RIO2, active compounds read low 0.537 | S. cerevisiae deletion strains, locus YNL222W, strain SSU72, active compounds read low 0.522 | S. cerevisiae deletion strains, locus YNL307C, strain MCK1 (second series), active compounds read low 0.246 | S. cerevisiae deletion strains, locus YOL078W, strain AVO1, active compounds read low 0.161 | S. cerevisiae deletion strains, locus YOL136C, strain PFK27, active compounds read low 0.11 | S. cerevisiae deletion strains, locus YOR061W, strain CKA2, active compounds read low 0.519 | S. cerevisiae deletion strains, locus YOR119C, strain RIO1, active compounds read low 0.118 | [8] 0.294 | S. cerevisiae deletion strains, locus YPL031C, strain PHO85, active compounds read low 0.225 | S. cerevisiae deletion strains, locus YPL153C, strain RAD53, active compounds read low 0.318 | S. cerevisiae deletion strains, locus YPL204W, strain HRR25, active compounds read low 0.327 | S. cerevisiae deletion strains, locus YPL209C, strain IPL1, active compounds read low 0.581 | [9] 0.183 | S. cerevisiae deletion strains, locus YPR025C, strain CCL1, active compounds read low 0.543 | S. cerevisiae deletion strains, strain TSCII, active compounds read low 0.345
inactive: S. cerevisiae deletion strains, locus YDL017W, strain CDC7, active compounds read low 0.912 | S. cerevisiae deletion strains, locus YDL028C, strain MPS1, active compounds read low 0.936 | S. cerevisiae deletion strains, locus YFL009W, strain cdc4, active compounds read low 0.922 | S. cerevisiae deletion strains, locus YFR003C, strain YPI1, active compounds read low 0.941 | S. cerevisiae deletion strains, locus YIL147C, strain SLN1, active compounds read low 0.938 | S. cerevisiae deletion strains, locus YJR016C, strain ILV3, active compounds read low 0.917 | S. cerevisiae deletion strains, locus YNL006W, strain LST8, active compounds read low 0.95 | S. cerevisiae deletion strains, locus YOR329C, strain SCD5, active compounds read low 0.94 | S. cerevisiae deletion strains, locus YPR111W, strain DBF20, active compounds read low 0.897

O=C1CC(Nc2ccccc2)C=C1Nc1ccccc1 (centres undefined)
inactive: S. cerevisiae deletion strains, locus YAL013W, strain DEP1, active compounds read low 1.01 | S. cerevisiae deletion strains, locus YBR229C, strain ROT2, active compounds read low 1.03 | S. cerevisiae deletion strains, locus YCL061C, strain MRC1, active compounds read low 1.01 | [1] 1.01 | S. cerevisiae deletion strains, locus YDL134C, strain PPH21, active compounds read low 1.02 | [10] 1.02 | S. cerevisiae deletion strains, locus YEL061C, strain CIN8, active compounds read low 1.01 | S. cerevisiae deletion strains, locus YGR078C, strain PAC10, active compounds read low 1.01 | [2] 1.01 | S. cerevisiae deletion strains, locus YHR087W, strain rtc3, active compounds read low 1.02 | S. cerevisiae deletion strains, locus YJR043C, strain POL32, active compounds read low 1.01 | S. cerevisiae deletion strains, locus YJR075W, strain HOC1, active compounds read low 1.03 | S. cerevisiae deletion strains, locus YKL190W, strain CNB1, active compounds read low 1.02 | S. cerevisiae deletion strains, locus YLR039C, strain RIC1, active compounds read low 0.977 | S. cerevisiae deletion strains, locus YLR058C, strain SHM2 (second series), active compounds read low 1.03 | S. cerevisiae deletion strains, locus YLR085C, strain ARP6, active compounds read low 0.968 | S. cerevisiae deletion strains, locus YLR262C, strain YPT6, active compounds read low 1.02 | S. cerevisiae deletion strains, locus YML094W, strain GIM5, active compounds read low 1.01 | S. cerevisiae deletion strains, locus YMR219W, strain ESC1, active compounds read low 1.03 | S. cerevisiae deletion strains, locus YMR263W, strain SAP30, active compounds read low 1 | [11] 1.02 | [12] 1 | S. cerevisiae deletion strains, locus YNL298W, strain CLA4 (second series), active compounds read low 0.979 | [13] 1.01 | S. cerevisiae deletion strains, locus YNR030W, strain Alg12, active compounds read low 1.01 | S. cerevisiae deletion strains, locus YPL055C, strain LGE1, active compounds read low 1.09 | [14] 0.998 | S. cerevisiae deletion strains, locus YPR135W, strain CTF4, active compounds read low 0.966 | S. cerevisiae strains, strain wild type, active compounds read low 1.02

NC(=O)OCC(COC(N)=O)c1ccccc1
inactive: S. cerevisiae deletion strains, locus YAL040C, strain CLN3, active compounds read low 1.03 | S. cerevisiae deletion strains, locus YCL061C, strain MRC1 (second series), active compounds read low 1.01 | [10] 1 | S. cerevisiae deletion strains, locus YDR363W, strain ESC2, active compounds read low 1 | S. cerevisiae deletion strains, locus YER002W, strain NOP16, active compounds read low 0.999 | S. cerevisiae deletion strains, locus YGR229C, strain SMI1, active compounds read low 0.991 | [2] 0.975 | [3] 0.991 | [4] 0.959 | [5] 0.932 | [6] 0.99 | [11] 0.985 | [12] 1.04 | S. cerevisiae deletion strains, locus YNL175C, strain NOP13, active compounds read low 0.999 | [7] 0.945 | S. cerevisiae deletion strains, locus YNL197C, strain WHI3, active compounds read low 1 | S. cerevisiae deletion strains, locus YNL224C, strain SQS1, active compounds read low 1.03 | [13] 1.02 | S. cerevisiae deletion strains, locus YOR083W, strain WHI5 (second series), active compounds read low 1.02 | [8] 0.976 | [14] 1.01 | [9] 0.976
